Test results published in PubChem BioAssay (NCI).
This is part of a sample that, as a whole, favours compounds with a hit. Of some 83,000 tested, about 20% had one in any assay.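 Values shown are percent growth following 48 h exposure of cells in 96-well plates to a single concentration of compound; below 10 was considered active.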 A number with no mark means an inactive call. Calls of active or inactive are those of the source.

Each compound was assayed on T-47D breast (assay: NCI-60 one-dose screen, 48 h (100 = growth as untreated, 0 = no growth, -100 = all killed)). Settings: 10 µM unless noted.
`CC(C)C[C@H](NC(=O)/C=C/Cn1ccc2ccccc2c1=O)B(O)O` showed a growth of 17.6%.
Work on `C[C@]12CCC(=O)C=C1CC[C@H]1[C@@H]3C[C@@H](O)[C@](O)(C(=O)CO)[C@@]3(C)C[C@H](O)[C@@]12F` yielded a growth of 103%.
`CNNc1ncnc2c1cnn2-c1ccc(S(N)(=O)=O)cc1` showed a growth of 98.2%.
For `O=C(C(=O)c1cc(Br)ccc1O)c1cc(Br)ccc1O`, the growth was 8.38% (active).
Compound `COc1ccc(/C=C2\CCc3ccccc3C2=O)cc1` has a growth of 92.5%.
For `CC(C)N(Cc1ccccc1)c1c(S)ssc1=S`, the growth was 18.2%.
Work on `O=C1C=CC(=O)N1c1ccccn1` yielded a growth of 106%.
`COc1cccc(/C=N\NC(=O)c2ccncc2)c1O` showed a growth of 28.2%.
With `CN[C@@H]1C(OC2[C@H](O[C@H]3[C@H](O)[C@@H](O)[C@H](N=C(N)N)[C@@H](O)[C@@H]3N=C(N)N)OC(C)[C@]2(O)CO)OC(CO)C(O)C1O` (stereo not given in full) the growth was 111%.
Compound `CC(C)Sc1nc(-c2ccc(Br)cc2)c(C#N)c(N2CCCCC2)n1` has a growth of 94.3%.
Work on `O=CN1N=C(c2ccc(Nc3ccnc4cc(Cl)ccc34)cc2)CC1c1ccc(Cl)cc1` (stereo not given) yielded a growth of 23.1%.
`O=C(O)c1ccc2cccnc2c1O` showed a growth of 10.3%.
`O=C(Nc1ccc2c(c1)C(=O)c1ccccc1-2)c1ccccc1` was tested, and the growth was 73.2%.
In the case of `Nc1ccccc1C#Cc1ccccc1C#Cc1ccc(OCCCCCCOc2ccc(C#Cc3ccccc3C#Cc3ccccc3N)cc2)cc1`, the growth is reported as 90.1%.
In the case of `O=C(CC(C(=O)c1ccccc1)N1CCN(Cc2ccccc2)CC1)c1ccccc1` (stereo not given), the growth is reported as 45.6%.
With `Cc1ccc(S(=O)(=O)N2CCN(C(=O)CSc3nc4ccc(C)cc4[nH]3)CC2)cc1` the growth was 99.8%.
`CCCCc1ccc(C(N)=O)nc1` was tested, and the growth was 101%.
Compound `CC(=O)O[C@H]1CC[C@@]2(C)C(=CC[C@@H]3[C@@H]2CC[C@]2(C)C(c4cccnc4)=CC[C@@H]32)C1` has a growth of 47.2%.
With `COc1cnc2c(c1)C(=O)c1c-2n(CCCN2CCOCC2)c(=O)c2cc(F)ccc12` the growth was -16% (active).
Work on `O=Cc1ccccc1C(=O)O` yielded a growth of 97.2%.
For `O=C(NCCNC(=O)Oc1cccc2ccccc12)Oc1cccc2ccccc12`, the growth was 71.7%.
With `COc1ccc2cc(C3=CC(=O)CCC3)ccc2c1` the growth was 59.6%.
With `COc1ccc(NS(=O)(=O)N2CCCCC2)cc1` the growth was 95.3%.
With `[N-]=[N+]=NCc1ncc(-c2ccc(C(F)(F)F)cc2)c(NC2CCCCCC2)n1` the growth was 63.1% [50 µM].
Compound `O=C(CNC(=O)c1cccc2ccccc12)Nc1ccccc1Cc1ccccc1` has a growth of 37.7% [5 µM].
In the case of `COc1ccc2c(c1)[n+](=O)c(/C=C/C(=O)c1cc(OC)c(OC)c(OC)c1)c(C)n2[O-]`, the growth is reported as 28.3%.
`O=C1NCCc2c1noc2-c1ccccc1` was tested, and the growth was 89.3%.
Work on `Cc1sc2nc(N3CCCCC3)[nH]c(=O)c2c1C` yielded a growth of 84.2%.
In the case of `CS(=O)(=O)N1CCN(Cc2cc3nc(-c4cccc5[nH]ncc45)nc(N4CCOCC4)c3s2)CC1` (tested in a mixture with another compound), the growth is reported as -7.59% (active).
In the case of `C=CCN(/C=C/CN(CC=C)CC=C)CC=C`, the growth is reported as 101%.
Work on `O=C(O)C1CCN(S(=O)(=O)c2ccc(-c3ccccc3)cc2)CC1` yielded a growth of 107%.
For `Cc1ccc(NC(=O)c2sc3nc4c(cc3c2N)C(=O)CCC4)cc1`, the growth was 94.7%.
In the case of `Oc1c(Cl)cc(Oc2cc(Cl)c(O)c(CN3CCOCC3)c2)cc1CN1CCOCC1`, the growth is reported as 69.7%.
`COC(=O)[C@H](CCCCNC(=O)OCc1ccccc1)NC(=O)[C@@H](NC(=O)Nc1cc(C(F)(F)F)cc(C(F)(F)F)c1)C(C)C` was tested, and the growth was -57.6% [100 µM] (active).
`CCSc1nc(Nc2ccc(S(=O)(=O)Nc3ccon3)cc2)c(C#N)c(-c2cccc(Br)c2)n1` showed a growth of 81%.
Work on `CCCCN1c2nc3ccccc3cc2Sc2cc3ccccc3nc21` yielded a growth of 13.7%.
`COc1cc(/C=C\C(C)=N\Nc2ccccc2)ccc1O` was tested, and the growth was 68%.
`O=c1[nH]c(SCc2ccccc2)nc2nc(Nc3ccc(NC(=S)Nc4ccccc4)cc3)nc(-c3ccc(O)cc3O)c12` showed a growth of 73.1%.
`O=C(Oc1ccccc1)C(Br)C(Br)c1ccccc1` (stereo not given) showed a growth of 94%.
`O=c1oc2c(cc1-c1ccc([N+](=O)[O-])cc1)C(O)Oc1ccccc1-2` (stereo not given) was tested, and the growth was 75.3%.
